# Source: PubChem (several laboratories)
# EBNA-1 inh = blocks EBNA-1 binding to DNA | EBNA-1 DNA binding, fluorescence polarization | inhibition, % at 14.8 µM | 0.34% of 300,000 active | AID 1950; in the data active = inhibition above about 28%
# LANA-H2B inh = blocks KSHV LANA binding to histone H2A/H2B; cell-free LANA-H2A/H2B peptide, fluorescence polarization; AID 2629; inhibition, % (test concentration not listed); 0.6% of 320,000 active; Q9QR71; in the data active = inhibition mostly above about 10%, no sharp cut-off; inactive = mostly below about 6.7%
# LYPLA2 inh = LYPLA2 (human) inhibition in PME1 counter-screen. O95372. recombinant LYPLA2, FP-Rh probe fluorescence polarization. inhibition, % at 5.9 µM. 0.38% of 320,000 active. AID 2177;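 active = inhibition above the screen-wide mean plus 3 SD, limit set per campaign, cut at about 26% in these data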;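 also: 0% = LYPLA2 with DMSO and 100% = wells lacking LYPLA2 enzyme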
# LYPLA1 inh = blocks human lysophospholipase 1, a PME1 counter-screen | recombinant LYPLA1, FP-Rh probe fluorescence polarization | inhibition, % at 5.9 µM | AID 2174 | 0.16% of 320,000 active | O75608;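 active = inhibition above the mean of all tested compounds plus 3 SD, set per campaign, cut at about 14% in these data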;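 also: inhibitors block serine hydrolase probe labeling of LYPLA1 so polarization falls; 0% = enzyme with DMSO and 100% = wells lacking LYPLA1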
# ZTA counter = ZTA (EBV) inhibition in EBNA-1 counter-screen; ZTA-DNA binding, fluorescence polarization; P03206; inhibition, % at 11 µM; AID 2234; 0.15% of 320,000 active; in the data active = inhibition above about 33%
# The depositor's hits bear a star; i = inactive; / = not tested or not shown; + = active, no number; ! = a repeat was not active. Shown are actives, neighbours in structure and some others; about 1.4% of the full set was active somewhere.
SMILES,EBNA-1 inh,LANA-H2B inh,LYPLA2 inh,LYPLA1 inh,ZTA counter
COc1ccccc1NC(=O)CSc1nc2c(sc3ccccc32)c(=O)n1CCN(C)C,10,5,6,1,5
COc1cc(-c2nnc(CSc3nnc(Nc4ccc(Oc5ccccc5)cc4)s3)o2)cc(OC)c1OC,4,0,11,-9,11
O=C(/C=C/Nc1ccccc1)c1ccc(Cl)cc1Cl,12,5.1*,10,3,-5
O=C1c2c(O)cc(O)cc2O[C@H](c2ccc(O)cc2)[C@H]1O,8,0,20,0,7
O=C(NNC(=O)c1ccccc1O)c1cccc(Br)c1,-5,-2,0,-2,6
CCOC(=O)C1=C(COC(=O)/C=C/c2cc(OC)c(OC)c(OC)c2)NC(=O)NC1C (stereo unspecified),13,1,-5,-1,-5
COC(=O)c1sc(NC(=O)COc2cccc(C)c2)nc1C,-7,-6,-1,0,-4
O=C(COC(=O)CCc1nc2ccccc2c(=O)[nH]1)Nc1ccccc1,/,24*,/,/,/
CCOc1ccc(C(=O)N[C@H](C(=O)Nc2cccc(S(=O)(=O)N3CCCCC3)c2)C(C)C)cc1,42*,1,-5,-2,-13
CCCCC(=O)OCc1nc(N)nc(Nc2ccccc2C)n1,3,-2,3,3,-18
CCOC(=O)C1CCCN(c2nc3ccccc3nc2C(C#N)C(=O)OCCOC)C1 (stereo unspecified),1,20*,7,3,-14
COc1ccc(C)cc1N(CC(=O)NCCN1CCOCC1)S(=O)(=O)c1ccccc1,2,-1,0,2,15
Cc1ccc2c(Cl)c(C(=O)NCCc3ccccc3)sc2c1,1,-6,-6,0,8
Cc1ccc(NC(=O)C(c2ccccc2)N(C)C)cc1Cl (stereo unspecified),-9,12*,-3,7,-10
CC1CC(OC(=O)C(O)c2ccccc2)CC(C)(C)N1C (stereo unspecified),6,17*,3,0,11
O=C(c1ccco1)N1CCN(c2cc(=O)n(-c3ccc(Cl)cc3)c(=O)[nH]2)CC1,12,19*,-1,1,-12
Cc1c(C(=O)O)sc2nc3n(c(=O)c12)CCC(C)CC3 (stereo unspecified),1,20*,0,-1,-6
COc1ccc(C(=O)C2CCN(CC(=O)Nc3ccc(OC)cc3OC)CC2)cc1,-8,19*,6,2,-17
CSc1cccc(NC(=S)N(CCCN2CCCC2)Cc2cccn2Cc2ccc(Cl)cc2)c1,-26,13*,1,0,-21
CCN(CC)c1ccc2cc(S(=O)(=O)c3ccc(Cl)cc3)c(=O)oc2c1,4,39*,7,0,-19
CCCCCCc1cc2cc(S(=O)(=O)c3ccc(Cl)cc3)c(=O)oc2cc1O,-10,-5,1,0,-27
COc1ccc(CN(C)S(=O)(=O)c2nnc(NC(=O)c3cccc(F)c3)s2)cc1,-3,1,2,-6,0
Cc1oc2c(C)c3oc(=O)c(CCC(=O)N4C[C@H]5C[C@@H](C4)c4cccc(=O)n4C5)c(C)c3cc2c1C,-1,35*,1,-2,-2
CC[C@]12c3[nH]c4ccccc4c3CCN1C(=O)C(CC(=O)NCC13CC4CC(CC(C4)C1)C3)C[C@@H]2C(=O)N1CCN(C(=O)c2ccco2)CC1 (stereo partly specified),/,i,/,/,/
CCN(Cc1nc2cc(Cl)ccc2c(=O)[nH]1)C(=O)c1cccc(OCc2c(C)noc2C)c1,/,91*,9,5,-13
SMILES,EBNA-1 inh,LANA-H2B inh,LYPLA2 inh,LYPLA1 inh,ZTA counter
O=C(CN1C(=O)NC2(CCCc3ccccc32)C1=O)NCc1cccs1 (stereo unspecified),/,2,-6,-4,-17
Cc1cccc(-c2cc3c(N=O)c4ccccc4c-3n[nH]2)c1,30*,-2,-19,-8,-6
O=C(c1cc2ccccn2n1)N1CCN(c2cccc(C(F)(F)F)c2)CC1,7,0,6,-2,-4
Cc1[nH]c(=S)[nH]c(=O)c1CCCO,-11,18*,-3,0,-12
COc1cccc(C(C)NC(=O)Nc2ccccc2Cl)c1 (stereo unspecified),-7,15*,8,2,-25
COc1ccc(CC(=O)Nc2ccc(S(=O)(=O)N3CCN(C)CC3)cc2)cc1,/,4,-4,-4,2
CC(=O)C(Cc1ccccc1)NC(=O)CN(C)Cc1ccccc1Cl (stereo unspecified),6,-10,2,3,5
COCCN(CCOC)C(=O)c1c[nH]c2ccc(S(=O)(=O)N(C)c3ccc(F)cc3)cc2c1=O,3,80*,3,-1,-18
O=C1CC(c2c[nH]c3ccccc23)C(=O)N1 (stereo unspecified),13,30*,8,1,0
COc1ccc(S(=O)(=O)NCCc2nnc3ccc(SCC(=O)Nc4nc(C)cs4)nn23)cc1,-9,0,-2,-3,-12
O=C1COc2ccc(C(=O)COC(=O)Cc3ccc(F)cc3)cc2N1,-1,2,-2,0,3
O=C(CCn1c(=S)oc2ccccc21)Nc1cccc(F)c1,12,129*,-1,-3,-4
Cc1ccccc1C1C(C#N)=C2NC(=O)c3c(sc4c3CCCCC4)N2C2=C1C(=O)CC(C)(C)C2 (stereo unspecified),2,2,-4,5,10
O=C(O)CCCCCCCC(=O)O,2,31*!,0,-3,9
CC1CC(=O)Nc2ccccc2N1S(=O)(=O)c1cccc(Cl)c1 (stereo unspecified),-8,-4,5,-1,-8
NCCC1CCCC(CCN)N1 (stereo unspecified),+,-5,-3,-3,+
O=C1[C@@H]2Cc3c([nH]c4ccccc34)CN2C(=O)CN1CCCO,14,-2,1,-15,9
CC(=O)Nc1ccccc1-c1nnn(CC(=O)Nc2ccc3c(c2)OCCO3)n1,6,-3,0,1,10
COc1cc(OC)cc(C(=O)NCCCNC(=O)c2ccccn2)c1,-7,1,5,0,-21
Cc1ccc(N2CC(C(=O)N3CCN(Cc4ccc5c(c4)OCO5)CC3)CC2=O)cc1 (stereo unspecified),-5,52*,4,1,-9
CCOc1ccccc1N(C)S(=O)(=O)c1ccc2[nH]cc(C(=O)N(CCOC)CCOC)c(=O)c2c1,1,3,3,-1,-3
COC(=O)[C@]1(C)N[C@H](CN(C)C(=O)Nc2ccc(Cl)cc2)[C@@H]2C(=O)N(Cc3ccccc3)C(=O)[C@@H]21,/,+,/,/,/
COc1ccccc1CCn1cnc2c3cc(C)ccc3n(C)c2c1=O,2,24*,-1,-3,16
CC1CCN(C(=O)CCNS(=O)(=O)c2ccc(Br)cc2)CC1,/,24*,3,0,-19
